# This is a sample that favours compounds with a hit; in the whole collection about 3.9% have one here.
# CDK5 p35 inh: blocks human CDK5/p35 kinase activity; Q00535+Q15078; Recombinant CDK5/p35, ADP-Glo luminescence, 60 min; inhibition, % at 10 µM; 0.01% of 330,000 active;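 active = highest replicate inhibition of at least 50% and at least 75% of replicates reaching 50%; inconclusive = only one of the two criteria met; inactive = both criteria failed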;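 also: plate controls were DMSO neutral control for no effect and GW8510 at 10 µM for full effect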
# Target sequence (Q00535 whole entry, looked up): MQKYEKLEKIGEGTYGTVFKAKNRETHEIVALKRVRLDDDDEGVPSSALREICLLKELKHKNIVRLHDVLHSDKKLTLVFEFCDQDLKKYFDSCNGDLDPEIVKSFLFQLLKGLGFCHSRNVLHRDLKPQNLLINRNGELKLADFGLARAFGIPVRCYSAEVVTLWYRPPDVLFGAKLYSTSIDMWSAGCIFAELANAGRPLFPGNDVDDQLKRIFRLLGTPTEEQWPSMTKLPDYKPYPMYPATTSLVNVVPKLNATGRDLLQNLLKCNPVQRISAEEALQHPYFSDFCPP
# Target sequence (Q15078 whole entry, looked up): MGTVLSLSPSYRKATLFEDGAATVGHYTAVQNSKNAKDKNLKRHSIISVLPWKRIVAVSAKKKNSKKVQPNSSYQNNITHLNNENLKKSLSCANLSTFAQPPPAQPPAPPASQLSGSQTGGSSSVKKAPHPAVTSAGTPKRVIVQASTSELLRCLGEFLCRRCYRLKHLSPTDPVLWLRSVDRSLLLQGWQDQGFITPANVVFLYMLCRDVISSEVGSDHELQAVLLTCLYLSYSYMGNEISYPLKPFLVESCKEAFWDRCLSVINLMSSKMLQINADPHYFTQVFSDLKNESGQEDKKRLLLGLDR
# Mot1-301 SUMO: blocks SUMOylation pathway, rescuing yeast Mot1-301 growth; growth rescue, % at 18.8 µM; S. cerevisiae Mot1-301 growth rescue, ATP luminescence, 38.5C; percent above DMSO median, 100 means doubled; 1% of 320,000 active; AID 2716;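 active = every valid replicate shows activation above 250% relative to neutral control wells; inactive = the rest, any valid replicate at or below 250%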;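 also: OY570 slx delta 5 strain wells were the positive control but not used for scaling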
# NSD2 HMT inh: NSD2 (human) methyltransferase inhibition; O96028; NSD2 peptide methylation, AlphaScreen, 120 min; inhibition, % at 12.5 µM; 0.54% of 310,000 active; AID 743445; in the data active = inhibition above about 50%
# N-glyco inh: blocks N-linked glycosylation in D54 reporter cells | 0.23% of 360,000 active | AID 588692 | reporter increase, % at 12.5 µM | D54 ERlucT glycosylation luciferase reporter, 24 h; percent of 100 nM tunicamycin response;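 active = mean luciferase reporter signal, scaled so untreated is 0 and the glycosylation-blocking control 100, at or above a set limit in every replicate; inconclusive = mean reaches the limit but not every replicate does; inactive = mean below the limit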;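 also: luciferase carries N-glycosylation sites so blocking glycosylation raises the light; 0% = median of neutral control wells and 100% = median of 100 nM tunicamycin wells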
# Casp6 inh: inhibitors of human caspase-6; 0.53% of 350,000 active; AID 686996; purified caspase-6, Z-VEID-R110 cleavage fluorescence; inhibition, % at 12.5 µM; P55212;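 active = mean inhibition across replicates at least about 35%, with every replicate also reaching that limit, limit read from the data; inconclusive = only one of the two criteria met; inactive = neither criterion met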;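 also: 0% = median of neutral control wells and 100% = no fluorescence left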
# ALR H2O2 inh: human ALR oxidase inhibition via reduced H2O2; P55789; purified ALR, DTT oxidation, H2O2 HRP-luminol luminescence; inhibition, % (test concentration not listed); 3.8% of 290,000 active; AID 485317;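 active = mean replicate inhibition above about 79%, with every replicate also reaching it, limit read from the data; inconclusive = only one of the two criteria met; inactive = mean below limit and not every replicate reaching it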
# Active calls of the source: *; ? = inconclusive; / = not tested or not shown; + = active, no number.
SMILES,CDK5 p35 inh,Mot1-301 SUMO,NSD2 HMT inh,N-glyco inh,Casp6 inh,ALR H2O2 inh
C[C@@H]1CN([C@H](C)CO)C(=O)c2cccc(NC(=O)CCCCCC(=O)Nc3ccccc3N)c2O[C@H]1CN(C)C,/,/,/,/,-10,/
CC1(C)CC(=O)C(C=Nc2cccnc2)=C(O)C1,3,-9,-7,2,/,/
COc1ccc(C2CC(c3ccccc3)=NN2c2ccc(N)cc2)cc1 (centres undefined),3,9,1,5,-3,-6
Cc1cc(C)c(NC(=O)CSc2nc3c(c(=O)n2C)SC(C)C3)c(C)c1 (centres undefined),-2,-11,/,2,1,-9
Cc1ccc(S(=O)(=O)N2CCCOC2CNC(=O)C(=O)NCCN2CCOCC2)cc1 (centres undefined),0,1,-1,0,-2,0
C=CC(=O)Nc1ccc(Nc2nc(NC3CCC(N(C)C)CC3)nc3c2ncn3C(C)C)cc1 (centres undefined),95*,9,/,-13,/,-5
Cc1ccc(NC(=O)c2cccc(N3C(=O)C4C5CCC(C5)C4C3=O)c2)c(C)c1 (centres undefined),1,+,-1,1,/,-1
CN1CCN(C(=S)c2ccc(N(C)C)cc2)CC1,4,-14,5,1,0,99*
O=C(/C=C/c1ccc([N+](=O)[O-])cc1)/C=C/c1ccco1,0,-15,-4,31*,19,/
NC(=O)COc1ccc(Nc2nnc(-c3ccc(O)cc3)c3ccccc23)cc1,0,-23,1,1,4,99*
C[C@H]1CN([C@@H](C)CO)S(=O)(=O)c2ccc(C3=CCCCC3)cc2O[C@H]1CN(C)C(=O)C1CC1,/,/,/,/,1,/
COc1ccc2c(c1)Sc1ccccc1N2CCN(C)C,0,-21,/,-1,/,98*
O=C(NC(=S)Nc1ccc(N2CCN(C(=O)c3ccccc3)CC2)cc1)c1cccs1,-1,-14,11,-11,-4,3
CCCCc1c(C)nc2ccc(C(=O)OCC)cc2c1Cl,-1,-7,/,-1,/,97*
COc1ccc(C(=O)Oc2ccc(/C=N/NC(=O)c3ccccc3OC)cc2[N+](=O)[O-])cc1,1,/,-1,-3,/,/
CC(=O)c1cccc(NC(=O)Nc2cccs2)c1,2,9,-2,-5,/,96*
CCn1c(Cc2ccccc2)nnc1SCC(=O)Nc1ccc(N2CCOCC2)c(Cl)c1,0,-16,3,-3,/,-11
CN(C)/C=N/c1nc(-c2ccc3ccccc3c2)cs1,0,4,0,-6,-2,-2
COc1ccc(-c2ccc3n(c2=O)C[C@H]2[C@H](CO)[C@@H](C(=O)NCCN4CCCCC4)N(C)[C@@H]32)cc1,/,/,/,/,3,/
Nc1ccc(C23CC4CC(CC(CO)(C4)C2)C3)cc1,0,48,4,/,/,93*
COc1ccc(O)c(/C=N/N2CCOCC2)c1,1,-12,-3,1,-2,-1
COc1ccc(C(=O)NNS(=O)(=O)c2ccc(OC)cc2)cc1,1,11,10,1,2,87*
C[C@H]1CN([C@@H](C)CO)C(=O)CCCn2cc(nn2)CO[C@@H]1CN(C)Cc1ccc(C(=O)Nc2ccccc2N)cc1,/,/,/,/,-1,/
COc1cccc(-c2ccc3c(c2)O[C@@H](CN(C)C)[C@@H](C)CN([C@H](C)CO)S3(=O)=O)c1,/,/,/,/,-6,/
C[C@@H]1CN([C@@H](C)CO)C(=O)c2cc(NS(=O)(=O)c3ccc(Cl)cc3)ccc2O[C@@H](C)CCCCO[C@@H]1CN(C)C(=O)Cc1ccccc1,/,/,/,/,-4,/
SMILES,CDK5 p35 inh,Mot1-301 SUMO,NSD2 HMT inh,N-glyco inh,Casp6 inh,ALR H2O2 inh
Cc1c(CCCC(=O)O)sc(N)c1C(=O)c1cccc(C(F)(F)F)c1,1,-4,/,3,4,96*
COc1cc(/C(C)=N/NC(=O)CSc2nnc(C)s2)ccc1O,0,9,/,0,-2,95*
CCOC(=O)c1c(CSc2ccsc2)n(C)c2cc(Br)c(O)c(CN(C)C)c12,0,-16,7,-1,-3,97*
CC(C)c1ccc2oc(-c3cc(N)ccc3O)nc2c1,3,9,1,-20,/,93*
O=C(NC1CCCC1)C(c1ccncc1)N(CC1CCCO1)C(=O)Cn1nnc(-c2cccs2)n1 (centres undefined),2,4,/,-1,/,-5
COc1ccc(S(=O)(=O)N2CCCCC2)cc1NC(=O)c1[nH]c(C)c(C(C)=O)c1C,1,/,/,55*,/,/

# Screens: PubChem, Broad Institute
